# “And” between values parts separate entries of the source, which are not always exact repeats. Identical values can stand only once. Records with an inconclusive call do not appear. The source made the active and inactive calls.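 The calls were made as follows, unless noted: active = normalized viability below 100% at a tested concentration; inactive = the rest.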
# Legend:
# [1] = growth inhibition of DIPG glioma cells, dose response, cell-based, SU-DIPG-XVII, MIPE5.0, CellTiter-Glo, qHTS (AID 1347060; cut-off not given, nearly all actives have AC50 up to about 26 µM;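 as to AC50: cells exposed to compound for 48 hours before viability readout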); conditions: SU-DIPG-XVII viability, CellTiter-Glo ATP luminescence
# [2] = growth inhibition of DIPG glioma cells, dose response, cell-based, JHH-DIPG-1, MIPE4.0, CellTiter-Glo, qHTS (AID 1347062; cut-off not given, nearly all actives have AC50 up to about 27 µM;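 as to AC50: cells exposed to compound for two days before readout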); conditions: JHH-DIPG-1 viability, CellTiter-Glo ATP luminescence
# [3] = growth inhibition of DIPG glioma cells, dose response, cell-based, SU-DIPG-IV, MIPE4.0, CellTiter-Glo, qHTS (AID 1347063; cut-off not given, nearly all actives have AC50 up to about 30 µM;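 also: compound exposure lasted 48 hours before the viability readout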); conditions: SU-DIPG-IV viability, CellTiter-Glo ATP luminescence
# [4] = viability loss in pontine glioma line – cell-based, SU-DIPG-XXV, MIPE5.0, CellTiter-Glo, qHTS, dose response (AID 1347065; cut-off not given, nearly all actives have AC50 up to about 26 µM;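 also: cells exposed to compound for 48 hours before ATP readout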); conditions: CellTiter-Glo ATP luminescence
# [5] = SU-DIPG-VI glioma cell viability, MIPE4.0 library, CellTiter-Glo luminescence, qHTS (AID 1347066; cut-off not given, nearly all actives have AC50 up to about 30 µM;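 also: cells exposed to compound for 48 hours before readout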); conditions: CellTiter-Glo ATP luminescence
# [6] = JHH-DIPG-1 glioma cell viability, MIPE5.0 library, CellTiter-Glo luminescence, qHTS (AID 1347067; cut-off not given, nearly all actives have AC50 up to about 26 µM;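 also: cells exposed to compound for 48 hours before readout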); conditions: JHH-DIPG-1 glioma viability, CellTiter-Glo ATP luminescence
# [7] = SU-DIPG-XXV glioma cell viability, MIPE5.0 library, qHTS (AID 1347068; cut-off not given, nearly all actives have IC50 up to about 30 µM;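 also: cells exposed to compound for 48 hours before viability readout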)
# [8] = sensitizers of A549 cells to miR-34 induction, primary screen, imaging, A549 dox-inducible miR-34, nuclei and caspase counts (AID 1347080;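 active = compounds whose cell count with miR-34 switched on is under 0.7 times the count with it off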); conditions: A549 miR-34 inducible, Hoechst nuclei count, 48 h
# [9] = survival rescue of mitochondrial mutant cells in low glucose, primary screen, MELAS cybrids, Rieske KO mouse fibroblasts, CellTiter-Glo (AID 1508586;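 active = mean z-score across replicates of 1.96 or higher in either the MELAS or the Rieske mutant cell line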;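 also: z relative to plate mean and SD of compound and empty wells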)
# [10] = modifiers of HSF1 nuclear foci, imaging, Selleck Cancer Library (AID 1347162; in the data active = plate-normalised HSF1 focus index below about 0.46); conditions: human cells, at 10 µM; SSMD: measured here: HSF1 foci SSMD mean; cell count: measured here: cell number; plate-normalised HSF1 focus index: stronger effect = lower value
# [11] = ovarian cancer cell viability with rucaparib, profiling panel, oncology-focused library, rucaparib conditional (AID 1508598); conditions: patient-derived ovarian cancer cells, CellTiter-Glo viability, 144 h, stronger effect = lower value
# [12] = LFS_MB_P medulloblastoma growth inhibition, cell-based, chromothripsis tumors, cisplatin or BGB combos (AID 1671449; in the data active = inhibition above about 80%;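 also: cells exposed for 96 hours; 0% = vehicle DMSO and 100% = killing by high DMSO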); conditions: LFS_MB_P medulloblastoma cells
# [13] = HDN33 neuroblastoma growth inhibition, cell-based, chromothripsis tumors, cisplatin or BGB combos (AID 1671450; in the data active = inhibition above about 80%;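 also: cells exposed to compound for four days; 0% = vehicle DMSO and 100% = cell killing by high DMSO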); conditions: HDN33 neuroblastoma cells, stronger effect = higher value
# [14] = ICB984 medulloblastoma cell growth inhibition, synergistic combos for chromothripsis tumors, cisplatin or BGB combos (AID 1671451; call rule not given here;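 also: cells exposed for 96 hours before readout; 0% = vehicle DMSO and 100% = killing by high DMSO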); conditions: ICB984 medulloblastoma cells, drug combinations, stronger effect = higher value
# [15] = HTB85 osteosarcoma cell growth inhibition, synergistic combos for chromothripsis tumors, BGB or cisplatin IC20 combos (AID 1671453; in the data active = inhibition above about 80%;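 also: cells exposed for 96 hours before readout; 0% = vehicle DMSO and 100% = high DMSO killing control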); conditions: HTB85 osteosarcoma cells, drug combinations, stronger effect = higher value
# [16] = MDA-MB-436 breast carcinoma cell growth inhibition, synergistic combos for chromothripsis tumors, BGB or cisplatin combos (AID 1671458; call rule not given here;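 also: cells exposed for 96 hours; 0% = vehicle DMSO and 100% = killing by high DMSO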); conditions: MDA-MB-436 breast carcinoma growth inhibition, drug combinations, stronger effect = higher value
# [17] = growth inhibition of BT084 medulloblastoma cells, cell-based, ICGC_MB145, cisplatin and BGB IC40 combos (AID 1671461; in the data active = inhibition above about 80%;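 also: cells exposed to drugs for 96 hours; 0% = vehicle DMSO and 100% = high DMSO full killing control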); conditions: drug combinations, stronger effect = higher value
# [18] = growth inhibition of RCMB18 medulloblastoma cells, cell-based, cisplatin and BGB IC40 combos (AID 1671462; in the data active = inhibition above about 80%;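 also: cells exposed to compound for four days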); conditions: stronger effect = higher value
# [19] = growth inhibition of CRL1545 osteosarcoma cells, cell-based, cisplatin and BGB IC20 combos (AID 1671464; in the data active = inhibition above about 80%;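 also: cells exposed to compound for 96 hours before readout; 0% = vehicle DMSO and 100% = high DMSO killing control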); conditions: stronger effect = higher value
# [20] = measured here: with BGB IC20 combination, at 0.5 µM
# [21] = measured here: with cisplatin IC20 combination, at 0.5 µM
compound,measurement,setting,value
O=C1NCCc2[nH]c(-c3ccncc3)cc21,AC50,[1],3.72 µM (active)
same,AC50,[2],3.32 µM (active)
same,AC50,[3],2.64 µM (active)
same,AC50,[4],2.09 µM (active)
same,outcome,[5],inactive
same,AC50,[6],3.32 µM (active)
same,IC50,[7],5.25 µM (active)
same,fold change,"[8]; stronger effect = lower value, cell number ratio, induced over uninduced",1.04 (inactive)
same,fold change,[8]; measured here: relative caspase fold change +Dox/-Dox,0.743
same,cell count,"[8]; measured here: total cells with miR-34 induction, stronger effect = lower value",2250
same,cell count,[8]; measured here: total cells without miR-34 induction,2160
same,z-score,"[9]; MELAS cybrid survival, CellTiter-Glo 48 h, stronger effect = higher value",0.826 (inactive)
same,z-score,"[9]; Rieske KO mouse fibroblast survival, CellTiter-Glo 72 h",-3.11
COC[C@H](NC(=O)c1cnc(C)s1)C(=O)N[C@@H](COC)C(=O)N[C@@H](Cc1ccccc1)C(=O)[C@@]1(C)CO1,AC50,[1],0.186 µM (active)
same,AC50,[2],0.148 µM (active)
same,AC50,[3],0.148 µM (active)
same,AC50,[5],332 nM (active)
CC1(C)CCC(c2ccc(Cl)cc2)=C(CN2CCN(c3ccc(C(=O)NS(=O)(=O)c4ccc(N[C@H](CCN5CCOCC5)CSc5ccccc5)c(S(=O)(=O)C(F)(F)F)c4)cc3)CC2)C1,AC50,[1],8.33 µM (active)
same,AC50,[2],18.7 µM (active)
same,AC50,[3],2.09 µM (active)
same,AC50,[4],0.148 µM (active)
same,AC50,[5],590 nM (active)
same,AC50,[6],7.42 µM (active)
same,IC50,[7],3.32 µM (active)
same,SSMD,[10],-3.49
same,cell count,[10],6830
same,plate-normalised HSF1 focus index,[10],0.875 (inactive)
same,viability,"[11]; at 0.000305 µM, OCI-C5x cells, with rucaparib 10 µM, 100% = cells with rucaparib alone",37.1% (active)
same,viability,"[11]; at 0.000305 µM, OCI-C5x cells, without rucaparib",78.4% (active)
same,viability,"[11]; at 0.000305 µM, OCI-P5x cells, with rucaparib 20 µM, 100% = cells with rucaparib alone",132% (inactive)
same,viability,"[11]; at 0.000305 µM, OCI-P5x cells, without rucaparib",120% (inactive)
same,viability,"[11]; at 0.00122 µM, OCI-C5x cells, with rucaparib 10 µM, 100% = cells with rucaparib alone",12.7% (active)
same,viability,"[11]; at 0.00122 µM, OCI-C5x cells, without rucaparib",34.9% (active)
same,viability,"[11]; at 0.00122 µM, OCI-P5x cells, with rucaparib 20 µM, 100% = cells with rucaparib alone",118% (inactive)
same,viability,"[11]; at 0.00122 µM, OCI-P5x cells, without rucaparib",106% (inactive)
same,viability,"[11]; at 0.00488 µM, OCI-C5x cells, with rucaparib 10 µM, 100% = cells with rucaparib alone",32.2% (active)
same,viability,"[11]; at 0.00488 µM, OCI-C5x cells, without rucaparib",62.4% (active)
same,viability,"[11]; at 0.00488 µM, OCI-P5x cells, with rucaparib 20 µM, 100% = cells with rucaparib alone",127% (inactive)
same,viability,"[11]; at 0.00488 µM, OCI-P5x cells, without rucaparib",105% (inactive)
same,viability,"[11]; at 0.0195 µM, OCI-C5x cells, with rucaparib 10 µM, 100% = cells with rucaparib alone",19.9% (active)
same,viability,"[11]; at 0.0195 µM, OCI-C5x cells, without rucaparib",46.8% (active)
same,viability,"[11]; at 0.0195 µM, OCI-P5x cells, with rucaparib 20 µM, 100% = cells with rucaparib alone",110% (inactive)
same,viability,"[11]; at 0.0195 µM, OCI-P5x cells, without rucaparib",101% (inactive)
same,viability,"[11]; at 0.0781 µM, OCI-C5x cells, with rucaparib 10 µM, 100% = cells with rucaparib alone",14.8% (active)
same,viability,"[11]; at 0.0781 µM, OCI-C5x cells, without rucaparib",15.9% (active)
same,viability,"[11]; at 0.0781 µM, OCI-P5x cells, with rucaparib 20 µM, 100% = cells with rucaparib alone",110% (inactive)
same,viability,"[11]; at 0.0781 µM, OCI-P5x cells, without rucaparib",102% (inactive)
same,viability,"[11]; at 0.313 µM, OCI-C5x cells, with rucaparib 10 µM, 100% = cells with rucaparib alone",10.6% (active)
same,viability,"[11]; at 0.313 µM, OCI-C5x cells, without rucaparib",18.4% (active)
same,viability,"[11]; at 0.313 µM, OCI-P5x cells, with rucaparib 20 µM, 100% = cells with rucaparib alone",100% (inactive)
same,viability,"[11]; at 0.313 µM, OCI-P5x cells, without rucaparib",92.1% (active)
same,viability,"[11]; at 1.25 µM, OCI-C5x cells, with rucaparib 10 µM, 100% = cells with rucaparib alone",10.8% (active)
same,viability,"[11]; at 1.25 µM, OCI-C5x cells, without rucaparib",15.2% (active)
same,viability,"[11]; at 1.25 µM, OCI-P5x cells, with rucaparib 20 µM, 100% = cells with rucaparib alone",90.1% (active)
same,viability,"[11]; at 1.25 µM, OCI-P5x cells, without rucaparib",88.9% (active)
same,viability,"[11]; at 5 µM, OCI-C5x cells, with rucaparib 10 µM, 100% = cells with rucaparib alone",4.72% (active)
same,viability,"[11]; at 5 µM, OCI-C5x cells, without rucaparib",11.9% (active)
same,viability,"[11]; at 5 µM, OCI-P5x cells, with rucaparib 20 µM, 100% = cells with rucaparib alone",0.895% (active)
same,viability,"[11]; at 5 µM, OCI-P5x cells, without rucaparib",10.5% (active)
C[C@]1(c2nc3c(C(N)=O)cccc3[nH]2)CCCN1,outcome,[1],inactive
same,outcome,[2],inactive
same,outcome,[3],inactive
same,outcome,[4],inactive
same,outcome,[5],inactive
same,outcome,[6],inactive
same,SSMD,[10],0.253
same,cell count,[10],7190
same,plate-normalised HSF1 focus index,[10],1.01 (inactive)
same,inhibition,"[12]; at 0.5 µM, stronger effect = higher value",-27.2% (inactive) and -25.3% (inactive)
same,inhibition,"[12]; measured here: combination with BGB IC20, at 0.005 µM",-35.2% and -15.1%
same,inhibition,"[12]; measured here: combination with BGB IC40, at 0.005 µM",-26.8% and -17.3%
same,inhibition,"[12]; measured here: combination with BGB IC40, at 0.05 µM",-28.3% and -28.8%
same,inhibition,"[12]; measured here: combination with cisplatin, at 0.5 µM, stronger effect = higher value",-54% and -57%
same,inhibition,"[12]; measured here: combination with cisplatin, at 5 µM, stronger effect = higher value",-58.4% and -45%
same,inhibition,"[13]; BGB combo, at 5 µM",-41.3% and 0.864%
same,inhibition,[13]; at 0.5 µM,-26.5% (inactive) and -7.62% (inactive)
same,inhibition,"[13]; cisplatin combo, at 5 µM",-8.25% and -1.94%
same,inhibition,[13]; [20],-35.3% and -12.7%
same,inhibition,[13]; [21],-24.4% and -3.22%
same,inhibition,"[13]; single agent, at 5 µM",-21.8% and -0.922%
same,inhibition,"[14]; BGB IC20 combo, at 0.005 µM",-10.4% and 0.353%
same,inhibition,"[14]; BGB IC40 combo, at 0.005 µM",-32.9% and -29.7%
same,inhibition,"[14]; BGB IC40 combo, at 0.05 µM",-67.4% and -16%
same,inhibition,[14]; at 0.5 µM,-18.7% (inactive) and -15.6% (inactive)
same,inhibition,"[14]; cisplatin combo, at 0.05 µM",-73.4% and -19.3%
same,inhibition,"[14]; cisplatin combo, at 0.5 µM",-14.2% and -3.56%
same,inhibition,"[14]; cisplatin combo, at 5 µM",-53.1% and -59.6%
same,inhibition,"[14]; measured here: 5 uM single agent, at 5 µM",-10.3% and -11.7%
same,inhibition,[15]; at 0.5 µM,-20.2% (inactive) and -2.71% (inactive)
same,inhibition,"[15]; measured here: with BGB IC20, at 0.5 µM",-24.9% and -6.8%
same,inhibition,"[15]; measured here: with BGB IC20, at 5 µM",-10.1% and -13%
same,inhibition,"[15]; measured here: with cisplatin IC20, at 0.5 µM",-31.1% and -8.43%
same,inhibition,"[15]; measured here: with cisplatin IC20, at 5 µM",-30% and -31.9%
same,inhibition,"[15]; single agent, at 5 µM",-4.02% and -2.12%
same,inhibition,[16]; at 0.5 µM,-1.32% (inactive) and -13.2% (inactive)
same,inhibition,"[16]; measured here: BGB combination, at 0.5 µM",-3.82% and -21.5%
same,inhibition,"[16]; measured here: BGB combination, at 5 µM",-15.2% and -14.8%
same,inhibition,"[16]; measured here: cisplatin combination, at 0.5 µM",-9.15% and -22.2%
same,inhibition,"[16]; measured here: cisplatin combination, at 5 µM",7.37% and -17%
same,inhibition,[17]; at 0.5 µM,-14.1% (inactive) and -22% (inactive)
same,inhibition,"[17]; cisplatin combination, at 0.5 µM",-37.9% and -21.6%
same,inhibition,"[17]; cisplatin combination, at 5 µM",2.98% and -9.14%
same,inhibition,"[17]; measured here: BGB IC40 combination 0.05 uM, at 0.05 µM",13.6% and 2.76%
same,inhibition,"[17]; single agent, at 5 µM",-8.42% and -18.5%
same,inhibition,[18]; at 0.5 µM,-11.5% (inactive) and -16.6% (inactive)
same,inhibition,"[18]; cisplatin combo, at 5 µM",-70.2% and -50.3%
same,inhibition,"[18]; measured here: BGB IC40 combination, at 0.05 µM",-22.5% and 6.81%
same,inhibition,"[18]; measured here: combination with cisplatin, at 0.5 µM",-15.1%
same,inhibition,"[18]; single agent, at 5 µM",-28.5% and -25.1%
same,inhibition,[19]; at 0.5 µM,-23.7% (inactive) and 9.34% (inactive)
same,inhibition,[19]; [20],-29.8% and -8.71%
same,inhibition,[19]; [21],-22.5% and 16.5%
same,inhibition,"[19]; single agent, at 0.05 µM",-19.2% and -14.5%
same,inhibition,"[19]; single agent, at 5 µM",-45.7% and -33.6%

# — PubChem BioAssay
